A selection: hits, their analogues and other compounds. The true share with any hit is near 19%.
HepG2 tox – kills HepG2 cells in TGF-b inhibitor counter-screen; 410,000 tested, 0.76% active; AID 588856; Potency, µM (doses to about 46.1 µM), inactives show top-dose activity change, negative = cytotoxicity, usual class: cytotoxic; HepG2 CAGA-GFP viability, ATP luminescence, 18 h; note: potency is the fitted concentration of half-maximal effect
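HepG2 CAGA-GFP cells (1000/well, DMEM with 1% FBS) received compound, then TGF-beta at 500 pg/mL final, and were incubated 18 hours at 37 degrees C. Viability was read by CellTiter-Glo luminescence. Media-only wells were set as complete cell-killing and DMSO as no toxicity.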
TDP1 cell CPT – DT40-hTDP1 cell growth loss with CPT | chicken DT40 Tdp1-/-;hTDP1 cells + 20 nM CPT, ATP luminescence, 48 h | Potency, µM (doses to about 46.2 µM), for the others: top-dose activity change, negative = growth inhibition, hits mostly inhibitors | 420,000 tested, 12% active | AID 686979; note: potency is the fitted concentration of half-maximal effect; % is set by controls: 0 for no effect and ±100 for the full control effect; nearly all actives have a fitted effect of over 55% in size
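Cell growth measured by CellTiter-Glo luminescence after a minimum 48 h, 37 C compound exposure with 20 nM CPT in Tdp1-knockout DT40 cells stably expressing hTDP1, seeded 400/well; qHTS titration format.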
IL1B secr inh – blocks inflammasome-driven IL-1 beta release; THP-1 LPS/ATP IL-1B secretion, AlphaLISA, 16 h; hits give low values; activity change, % at 57.5 µM; 360,000 tested, 4.7% active; AID 743279; in the data active = activity change below about -50%; inconclusive = mostly about -30% to -49%; note: % is set by controls: 0 for no effect and ±100 for the full control effect
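THP-1 cells pretreated 1 hr with compounds (up to 57.5 uM final), then stimulated with LPS (250 ng/mL final) plus ATP (1.25 mM final); secreted IL-1B measured by AlphaLISA after 16 hr, decreased signal indicating inhibition.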
DT40 TDP1 no CPT – qHTS for Inhibitors of human tyrosyl-DNA phosphodiesterase 1 (TDP1): qHTS in cells in absence of CPT; DT40 Tdp1-/- hTDP1 cells, no CPT, ATP luminescence, 48 h; Potency, µM (highest dose often 46.2 µM), inactives show at the top dose activity change, negative = growth inhibition, hits mostly inhibitors; 420,000 tested, 15% active; note: potency is the fitted concentration of half-maximal effect; % is set by controls: 0 for no effect and ±100 for the full control effect; nearly all actives have a fitted effect of over 55% in size
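A cellular qHTS used chicken DT40 cells lacking endogenous Tdp1 but carrying stably transfected human TDP1. Compounds were applied without camptothecin, and cell growth kinetics were judged by ATP-dependent luminescence after ≥48 hr.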
ASM inhibitor – blocks human secretory acid sphingomyelinase | placental ASM, HMU-PC fluorogenic substrate, 60 min | Potency, µM (highest dose often 57.5 µM), for the others: top-dose activity change, negative = inhibition, usual class: inhibitors | 340,000 tested, 0.006% active | AID 504937; note: potency is the fitted concentration of half-maximal effect
Target sequence (P17405 47-631 limits assumed): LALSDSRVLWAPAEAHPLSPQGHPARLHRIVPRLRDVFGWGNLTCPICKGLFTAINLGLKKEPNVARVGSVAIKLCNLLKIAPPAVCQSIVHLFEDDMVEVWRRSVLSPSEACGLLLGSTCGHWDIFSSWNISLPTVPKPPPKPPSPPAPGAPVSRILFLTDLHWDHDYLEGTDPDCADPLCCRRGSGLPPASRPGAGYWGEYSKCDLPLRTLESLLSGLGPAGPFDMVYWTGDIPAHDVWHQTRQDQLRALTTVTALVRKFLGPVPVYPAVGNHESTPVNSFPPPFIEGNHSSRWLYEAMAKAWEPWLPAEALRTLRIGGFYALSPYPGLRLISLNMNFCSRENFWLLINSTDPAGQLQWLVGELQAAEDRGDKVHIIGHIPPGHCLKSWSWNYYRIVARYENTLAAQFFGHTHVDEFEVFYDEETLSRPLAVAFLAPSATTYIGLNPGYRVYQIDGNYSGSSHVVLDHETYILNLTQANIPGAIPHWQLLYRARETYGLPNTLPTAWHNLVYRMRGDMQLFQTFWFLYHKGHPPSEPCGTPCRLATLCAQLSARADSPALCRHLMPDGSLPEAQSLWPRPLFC
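HMU-PC0 cleavage (9 uM final) by human placental ASM, 60 min at 37 °C following 10 min compound exposure at RT; stopped at pH 10, fluorescence Ex 386/Em 447 nm.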
TGFb inhibitor – TGF-b pathway inhibition; HepG2 CAGA-GFP TGF-b/SMAD3 reporter, GFP fluorescence, 18 h; TGF-beta stimulated, 500 pg/mL final; Potency, µM (series often up to 46.1 µM), for inactives: at the top dose activity, negative = inhibition, usual class: inhibitors; 410,000 tested, 1.2% active; note: potency is the fitted concentration of half-maximal effect; % is set by controls: 0 for no effect and ±100 for the full control effect; nearly all actives have a fitted effect of over 65% in size
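HEPG2 CAGA-GFP reporter cells (1000/well, DMEM with 1% FBS) received compounds, then recombinant TGF-beta at 500 pg/mL final for 18 hours at 37 degrees C. Per-cell GFP summed per well was normalised to unstimulated and stimulated DMSO controls before curve fitting.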
Starred values were filed as active, the others as inactive; ? = inconclusive; . = not tested or not shown; [ ] = dose if it differs, or a comment. Unless noted, calls come from the whole dose curve; as a rule, active = well fitted curve in the direction sought with a large enough effect; inconclusive = small, poorly fitted or top-dose-only effect, or another doubt; inactive = no such curve, though single readings can be large; an effect the other way counts as inactive or inconclusive.

SMILES	HepG2 tox	TDP1 cell CPT	IL1B secr inh	DT40 TDP1 no CPT	ASM inhibitor	TGFb inhibitor
COc1ccc(NC(=S)N=Nc2c(O)[nH]c3ccccc23)cc1	-22.0%	8.2µM*	34.1	5.8µM*	?	6.31µM*
COC(=O)C1=C(C(=O)OC)[C@@H]2N(C)c3ccc(OC)cc3[C@@]23C[C@@H](C(=O)OC)N(C(=O)c2ccco2)C3=N1	-11.8%	-7.3%	28.7	0.1%	7.2%	-1.2%
COc1ccc(S(=O)(=O)N(C)C[C@H]2Oc3ccc(NC(=O)Cc4cn(C)c5ccccc45)cc3C(=O)N([C@@H](C)CO)C[C@@H]2C)cc1	-17.3%	?	-2.1	14.6µM*	5.3%	?
COc1ccc(C)cc1NC(=O)C(OC(=O)c1ccc([N+](=O)[O-])o1)c1ccccc1 (centres undefined)	-1.1%	16.4µM*	-6.1	?	-4.5%	?
CCN(CC(=O)Nc1ccc(NC(C)=O)cc1)C(=O)c1cccc(Oc2ccccc2)c1	-2.2%	12.6%	-7.0	-6.5%	-4.4%	14.4%
CCCCNC(=O)CSc1nc(COc2ccccc2)nc2ccccc12	-3.7%	-12.3%	-98.7*	?	-0.7%	?
CC(=O)C1=C(C)NC(SCC(=O)c2ccc(F)cc2)=C(C#N)C1c1ccco1 (centres undefined)	-34.2%	?	-84.6*	?	48.0%	-15.6%
CC(O)(c1cccc(F)c1)c1nc(-c2cc3ccccc3o2)cs1 (centres undefined)	-33.6%	?	27.0	23.1µM*	.	?
COc1ccc(S(=O)(=O)N(C)c2ccc(C(=O)NCc3ccco3)cc2)cc1	10.9%	?	-7.6	?	0.1%	4.9%
CC1=C(/C=C/C(C)=C/C=C/C(C)=C/C=C/C=C(C)/C=C/C=C(C)/C=C/C2=C(C)C[C@@H](O)CC2(C)C)C(C)(C)C[C@H](O)C1	.	15µM*	.	15µM*	.	.
OC(CN1CCN(c2ncc(C(F)(F)F)cc2Cl)CC1)c1ccccc1 (centres undefined)	-54.1%	?	4.3	?	-0.2%	?
COc1ccccc1NC(=O)c1c(-c2ccc(C)cc2)nnc2ccccc12	-2.3%	18.4µM*	.	?	.	-4.2%
Cc1ccc(C)c(-n2c(-c3ccc(Br)cc3)csc2=NC(=O)c2ccccc2F)c1	-0.2%	11.6µM*	14.4	4.61µM*	-6.6%	0.0%
O=CC(=O)c1ccccc1	-29.1%	?	82.4	16.4µM*	-2.9%	-9.1%
Cc1ccc(S(=O)(=O)N2CCC(C(=O)Nc3ccc(C(C)C)cc3)CC2)cc1	-36.1%	23.1µM*	-3.7	14.6µM*	-1.7%	-8.9%
CCn1c(/C=C2\C(=O)Nc3ccccc32)nc2ccccc2c1=O	-53.0%	?	?	16.4µM*	-2.8%	-14.0%
CCCN1CCN(c2ncnc3sc(C(=O)Nc4c(C)cc(C)cc4C)c(C)c23)CC1	-12.7%	16.4µM*	.	10.3µM*	.	?
COc1cccc(CNCCSc2nnnn2-c2ccccc2)c1OC	-21.9%	?	.	23.1µM*	.	18.8%
CN1CCN(c2ncnc3c2cnn3-c2cccc(Cl)c2)CC1	-13.4%	16.4µM*	.	16.4µM*	.	18.5%
Cc1ccc(-n2c(=O)c3c(c4cc(C)ccc4n3C)n(CC(=O)Nc3cc(C)cc(C)c3)c2=O)cc1	-2.6%	0.6%	.	-13.6%	.	5.3%
Cc1ccc2nc(/C(C#N)=C\c3cc(O)ccc3[N+](=O)[O-])[nH]c2c1	-12.1%	-7.5%	3.0	-22.5%	-4.5%	5.0%
Cc1ccc(Nc2ncc3c(n2)CC(C)(C)CC3=O)cc1	-16.0%	?	?	?	1.7%	-5.1%
CCc1cccc(C)c1NC(=O)CSc1nnc(CC)n2c1cc1occc12	-24.7%	?	.	18.4µM*	.	7.94µM*
COC[C@H]1CCCN1[C@H]1CS(=O)(=O)N[C@@H]1COCc1ccccc1	4.2%	2.1%	-11.7	0.5%	.	-13.3%
COc1cc2c(cc1OC)C(NNC(=O)c1ccc(Br)o1)=NC(C)(C)C2	2.0%	20.6µM*	-0.2	?	2.3%	-25.7%
SMILES	HepG2 tox	TDP1 cell CPT	IL1B secr inh	DT40 TDP1 no CPT	ASM inhibitor	TGFb inhibitor
Cc1ccc(C)c(S(=O)(=O)N2CCCCC2CCNC(=O)C(=O)NCc2ccncc2)c1 (centres undefined)	6.6%	?	2.5	?	-0.4%	-29.5%
Cc1cc(C)cc(NS(=O)(=O)c2ccc(N3CCCCS3(=O)=O)cc2)c1	-11.5%	11.6µM*	.	14.6µM*	.	-18.9%
Cc1cccc(-n2cnc3cc(C(=O)NCC4CCCO4)ccc32)c1 (centres undefined)	-32.5%	9.2µM*	?	7.31µM*	.	-9.3%
COc1cc(=O)n2c(c1C(=O)NC(C)c1ccco1)CCN(CC=C(C)C)CC2 (centres undefined)	.	-12.3%	.	-5.3%	.	.
O=C(Cn1cnc([N+](=O)[O-])c1)Nc1cc(Oc2ccc(Cl)cc2Cl)cc([N+](=O)[O-])c1	-112.7%	16.4µM*	-58.0*	16.4µM*	?	?
O=c1c2c3c(sc2nc2n1CCC2)CCCC3	2.1%	-9.8%	23.6	6.8%	-0.3%	18.8%
O=C(Nc1cccc2nsnc12)c1cccs1	-28.0%	-26.7%	-19.4	-29.1%	61.1%	-11.5%
O=C(CSc1ccc2ccccc2c1)N1CCN(c2ccc(O)cc2)CC1	-7.9%	13µM*	25.5	11.6µM*	-2.4%	-4.1%
Cc1cc(/C=C(\C#N)C(=O)N2CCCCC2)cc(C)c1O	-5.3%	18.4µM*	-4.9	25.9µM*	-4.3%	1.8%
COc1ccc(S(=O)(=O)N2CCCC(C(=O)NCc3ccc(F)cc3)C2)cc1 (centres undefined)	2.0%	-17.7%	-7.2	-25.2%	-3.6%	11.7%
O=C(c1ccc2c(=O)n3c(nc2c1)CCCCC3)N1CCN(c2ccc([N+](=O)[O-])cc2)CC1	-19.2%	?	-3.0	?	-26.4%	-23.1%
CC(OC(=O)CCN=C1NS(=O)(=O)c2ccccc21)C(=O)Nc1ccc(N(C)C)cc1 (centres undefined)	-57.0%	3.1%	-6.0	-12.9%	-4.1%	?
COc1cccc(-c2nnc(SCC(=O)NC3CCCCC3)o2)c1	-71.7%	?	.	?	.	-2.3%
N#Cc1ccc(OCC(O)CN2CCN(c3ncc(C(F)(F)F)cc3Cl)CC2)cc1 (centres undefined)	-25.1%	?	-65.1*	14.6µM*	-2.4%	?
COC(=O)c1cc2oc(C)cc2n1Cc1c(C)cc(C)cc1C	145.2%	1.2%	.	1.9%	.	160.4%
Cc1ccc(-c2csc(NC(=O)C3=COCCO3)n2)cc1	-20.4%	?	-0.9	?	-10.3%	-20.3%
O=C(NCCc1ccc(OC(F)F)cc1)C1CC(=O)N(c2ccc3c(c2)OCCO3)C1 (centres undefined)	-1.6%	-15.7%	24.5	-2.7%	4.0%	-15.8%
CCOc1ccc(OCCSc2nc(-c3ccccc3)cc(=O)[nH]2)cc1	-19.9%	11.7%	17.7	?	5.5%	-9.7%
Cc1oc2ccc(O)c(CN3CCCC(C)C3)c2c1C(=O)Nc1ccccc1 (centres undefined)	-32.7%	10.3µM*	.	16.4µM*	.	-28.2%

Screening data deposited in PubChem BioAssay by National Center for Advancing Translational Sciences (NCATS).
